From the supplement of paper PMC6555819

Test system: PPARa:RXRa (NR concentration 270 nM, RXRa partner concentration 90 nM)
Experiment: PBM binding z-score (relative to random genomic background probes); higher = stronger binding; sequences stand for … in GC…GCGATTGACAGCGTAGAATGAAGG
How it was run: (§1)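 Ligand-free nuclear receptor dimers were bound for 1 h to custom Agilent 4×180K protein-binding microarrays. Detection used antibodies against each partner (one per run). Binding z-scores rest on regression-normalized fluorescence, with random background probes as the reference.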

Sequence | PBM binding z-score
TCTTGTAGATCACGCAGGTTAAGAAAGCCTGAGT | 1.09
TCTAGCAGGCCAGAAGGTCACTCAAGAGGTACGG | 3.04
TTACCAAGGTGAAATGTCGTTGATGCACGCCTTG | 2.35
CCTTACGGGTCACTTCAGGTTATAGCATCGGAGT | 4.36
CCTATCAGGCCAGGGTCACTCAAGCATTTCGCTT | 3.33
AGAATGAGGTTAAGATCAGGTAAACAGAATACAT | 3.9
AGAATGACGTTACCAAAGATCAGGGAAACGCTTG | -0.289
ATCGAAAGGTCGAAGATGAGTATACCCACCCGAA | 4
TCGAGTAGGTTAGGGGCATTAAGAATGGCGTCGA | 1.34
TAGCCTAGGTCATTCAGGGGCCAGTATCGAAAGC | 3.76
CCAGACAGGTGAGAAGGTAACGCAGCCTCGATTA | 0.743
CCTCGGAGGACAGAAGGTCAGAGCTGTCCGCTTT | 1.84
CGAACTAGGTCATTGATAGGACAGTGAATAGTAA | 4.38
GATACAGTGTCAGCTAGAGGCCAGAGTATGGAAA | -0.257
GATACACGGTCAGCTAGAGGCCAGAGTATGGAAA | -0.296
GCAGACAGGTGAAACGCGGGTAACTCAGGGTGGC | 0.839
GCTTGTTGATCAAGGTTAAGAAAGACTAAGCTAA | 1.09
ATATGTAGGTTATCGGGTCCTTCAGTTTGCGCAT | 3.24
CCTACTGGGCCATCATGTCATTGATATCAACGTT | 0.932
ATCGGAAGGTCGTGAGGTGAGTATACAGAAAGGC | 3.13

Sequence | PBM binding z-score
TTACCAAGGTGAGCTAAGGTCGTTGATCCAACTC | 1.66
CCTGCTAGGCCAATGGTCAGCTAAAGCAGCTCGC | -0.216
CGTTCAAGGTCAATGCTAGGTCAGTGAAAGCATT | 5.27
ATCGAAAGGTCGAAGGTGGGTATACCCACCCGAA | 4.28
CGTCCAAGGTCAAGGTTAGTGAAAGAGACTCGAA | 5.63
TCATATTGGTAAAAGGTGAAAGTCGGTGTGGTAA | 3.73
GATACAGGGTTAGCTAGAGGCCAGAGTATGGAAA | 0.87
CGAACTAGCTCATCCAGGACAGTGAATACATTGA | -0.4
CGTCCAAGGTCAAGGTCAGCGAAAGAGACTCGAA | 5.89
CCTACTGGGCCAGGGTCATTGATCAGTCAAAGCA | 4.14
AGAATGAGGTAATTAAGATCAGGGAATTGCGGTC | 0.241
CGTCAAAGTGCAACTAAGGTAACGTAAAGCACGC | 1.29
TAGCCTAGGTCATTGGGCCGGTATAGTACGCATC | 3.43
TCATATAGGTAAAGGTTAAAGTCGAACGATATGA | 4.34
TCTTGTAGATCAACAGGAGGTTAAGGAAGATCGA | 1.24
AATTACGGGTCAACGAGGTTATAGCACGCGTATA | 6
CTCGAAAGGTCGTGCACAGGTGAGTATACCAAAC | 5.18
TCTCGGACGACACGAAGGTCAGAGCTTTCCAGAG | 1.96
ACTAGCAGGCCAAGGTTGGGTCACTCAAACAAAG | 1.39
TTACCAAGGTGTAAGGTCGTTGATGCACGCCTTG | 2.06

Test system: PPARg:RXRa (NR concentration 180 nM, RXRa partner concentration 90 nM)
Experiment: as above
How it was run: as §1

Sequence | PBM binding z-score
TCTTGTAGATCACGCAGGTTAAGAAAGCCTGAGT | -0.0924
TCTAGCAGGCCAGAAGGTCACTCAAGAGGTACGG | 1.46
TTACCAAGGTGAAATGTCGTTGATGCACGCCTTG | 2.41
CCTTACGGGTCACTTCAGGTTATAGCATCGGAGT | 3.23
CCTATCAGGCCAGGGTCACTCAAGCATTTCGCTT | 0.918
AGAATGAGGTTAAGATCAGGTAAACAGAATACAT | 2.61
AGAATGACGTTACCAAAGATCAGGGAAACGCTTG | 0.77
ATCGAAAGGTCGAAGATGAGTATACCCACCCGAA | 2.52
TCGAGTAGGTTAGGGGCATTAAGAATGGCGTCGA | 1.07
TAGCCTAGGTCATTCAGGGGCCAGTATCGAAAGC | 1.95
CCAGACAGGTGAGAAGGTAACGCAGCCTCGATTA | 0.809
CCTCGGAGGACAGAAGGTCAGAGCTGTCCGCTTT | -0.203
CGAACTAGGTCATTGATAGGACAGTGAATAGTAA | 7.14
GATACAGTGTCAGCTAGAGGCCAGAGTATGGAAA | 0.158
GATACACGGTCAGCTAGAGGCCAGAGTATGGAAA | 0.351
GCAGACAGGTGAAACGCGGGTAACTCAGGGTGGC | 0.342
GCTTGTTGATCAAGGTTAAGAAAGACTAAGCTAA | -0.203
ATATGTAGGTTATCGGGTCCTTCAGTTTGCGCAT | 5.01
CCTACTGGGCCATCATGTCATTGATATCAACGTT | 1.49
ATCGGAAGGTCGTGAGGTGAGTATACAGAAAGGC | 1.68

Sequence | PBM binding z-score
TTACCAAGGTGAGCTAAGGTCGTTGATCCAACTC | 0.5
CCTGCTAGGCCAATGGTCAGCTAAAGCAGCTCGC | 0.706
CGTTCAAGGTCAATGCTAGGTCAGTGAAAGCATT | 4.81
ATCGAAAGGTCGAAGGTGGGTATACCCACCCGAA | 3.74
CGTCCAAGGTCAAGGTTAGTGAAAGAGACTCGAA | 5.02
TCATATTGGTAAAAGGTGAAAGTCGGTGTGGTAA | 3.98
GATACAGGGTTAGCTAGAGGCCAGAGTATGGAAA | 0.379
CGAACTAGCTCATCCAGGACAGTGAATACATTGA | 0.522
CGTCCAAGGTCAAGGTCAGCGAAAGAGACTCGAA | 6.76
CCTACTGGGCCAGGGTCATTGATCAGTCAAAGCA | 3.23
AGAATGAGGTAATTAAGATCAGGGAATTGCGGTC | 0.544
CGTCAAAGTGCAACTAAGGTAACGTAAAGCACGC | 0.842
TAGCCTAGGTCATTGGGCCGGTATAGTACGCATC | 2.46
TCATATAGGTAAAGGTTAAAGTCGAACGATATGA | 5.57
TCTTGTAGATCAACAGGAGGTTAAGGAAGATCGA | 0.0349
AATTACGGGTCAACGAGGTTATAGCACGCGTATA | 6.93
CTCGAAAGGTCGTGCACAGGTGAGTATACCAAAC | 3.43
TCTCGGACGACACGAAGGTCAGAGCTTTCCAGAG | 0.474
ACTAGCAGGCCAAGGTTGGGTCACTCAAACAAAG | 0.643
TTACCAAGGTGTAAGGTCGTTGATGCACGCCTTG | 2.4
